Results as given in PubChem BioAssay.
For some of these results: Results with a measured potency or affinity are listed apart. This is one part of the list. Activity calls are given as the source filed them.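 How the source made its calls, unless noted: active means compound raising the membrane signal above positive-control mean plus 3 SD in both repeats, and a primary screen hit; inactive means the rest.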

What was measured:
[1] = test system: TRPC4 beta (transient receptor potential cation channel C4), mouse; assay: activators of mouse TRPC4 channel, confirmation, cell-based, Fluo4 calcium, HEK293 TRPC4beta/mu-opioid, duplicates, 10 µM (AID 2426;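 active means fluorescence ratio normalized to control raised more than 50% in primary screen plus both repeat runs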); conditions: Fluo4 calcium fluorescence, at 10 µM; hits give high values
[2] = test system: transient receptor potential cation channel C4 beta (TRPC4), mouse; assay: activators of mouse TRPC4 channel, confirmation, cell-based, second round, Fluo4, HEK293 TRPC4beta/mu-opioid, 1 µM (AID 2461;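 active means primary screen active and over 50% activation in each of two duplicate runs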); conditions: Fluo4 calcium fluorescence, at 1 µM; hits give high values
[3] = test system: TRPC4 (transient receptor potential cation channel C4 beta), mouse; assay: positive allosteric modulators of mouse TRPC4, confirmation, cell-based, second round, Fluo-4, HEK293 TRPC4beta/mu-opioid, 1 µM (AID 2554;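 active means primary screen hit whose fluorescence ratio, in both repeats, exceeds the weak agonist control mean by 3 SD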); conditions: DAMGO EC20, Fluo-4 calcium flux, at 1 µM; hits give high values
[4] = test system: TRPC4 beta (transient receptor potential cation channel C4), mouse; assay: positive allosteric modulators of mouse TRPC4, confirmation, cell-based, Fluo-4, HEK293 TRPC4beta/mu-opioid (AID 2555;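 active means primary screen hit whose calcium fluorescence ratio, in both repeats, exceeds the weak agonist control mean by 3 SD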); conditions: DAMGO EC20, Fluo-4 calcium flux, at 10 µM; hits give high values
[5] = molecular target: Short transient receptor potential channel 4 (Mus musculus) (UniProt Q9QUQ5); assay: inhibitors of mouse TRPC4 channel, confirmation, cell-based, Fluo4, HEK293 TRPC4beta/mu-opioid (AID 2636;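 active means calcium signal cut by more than 3 SD below the full-agonist control yet still positive, in both repeats and the earlier primary screen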); conditions: DAMGO, Fluo4 calcium flux, at 10 µM; hits give high values
Chain of Short transient receptor potential channel 4 (Mus musculus) (Q9QUQ5 whole entry, looked up): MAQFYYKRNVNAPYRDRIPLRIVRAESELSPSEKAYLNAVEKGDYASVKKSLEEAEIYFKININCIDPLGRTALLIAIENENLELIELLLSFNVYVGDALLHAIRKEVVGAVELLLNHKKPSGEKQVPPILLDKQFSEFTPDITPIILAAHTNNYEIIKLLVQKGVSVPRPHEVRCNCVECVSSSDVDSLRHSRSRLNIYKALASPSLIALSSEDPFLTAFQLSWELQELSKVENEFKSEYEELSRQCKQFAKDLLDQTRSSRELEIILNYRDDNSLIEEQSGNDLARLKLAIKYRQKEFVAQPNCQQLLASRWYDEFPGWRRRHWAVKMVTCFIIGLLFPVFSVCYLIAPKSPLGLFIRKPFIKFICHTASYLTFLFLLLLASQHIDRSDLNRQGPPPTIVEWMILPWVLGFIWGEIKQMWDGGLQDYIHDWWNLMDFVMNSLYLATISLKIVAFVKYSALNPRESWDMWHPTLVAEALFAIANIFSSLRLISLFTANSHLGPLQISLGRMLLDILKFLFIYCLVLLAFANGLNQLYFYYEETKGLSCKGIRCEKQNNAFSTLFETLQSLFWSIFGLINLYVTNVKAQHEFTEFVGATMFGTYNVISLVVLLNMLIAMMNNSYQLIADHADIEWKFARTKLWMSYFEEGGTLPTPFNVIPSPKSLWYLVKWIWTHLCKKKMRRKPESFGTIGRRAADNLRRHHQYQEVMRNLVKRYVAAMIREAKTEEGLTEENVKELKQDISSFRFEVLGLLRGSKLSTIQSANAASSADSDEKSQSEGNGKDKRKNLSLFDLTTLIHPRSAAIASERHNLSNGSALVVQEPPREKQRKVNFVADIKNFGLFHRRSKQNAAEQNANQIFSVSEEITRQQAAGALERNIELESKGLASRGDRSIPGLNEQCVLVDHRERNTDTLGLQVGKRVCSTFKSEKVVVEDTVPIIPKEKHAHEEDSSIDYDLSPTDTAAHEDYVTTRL

[6] = molecular target: Short transient receptor potential channel 4 (Mus musculus) (UniProt Q9QUQ5); assay: inhibitors of mouse TRPC4 channel, confirmation, cell-based, second round, Fluo4, HEK293 TRPC4beta/mu-opioid, 1 µM (AID 2637;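 active means calcium signal ratio cut to more than 3 SD under the fully stimulated control mean yet still positive, in both repeats and the primary screen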); conditions: Fluo4 calcium flux, DAMGO, at 1 µM; hits give high values
[7] = molecular target: Short transient receptor potential channel 4 (Mus musculus) (UniProt Q9QUQ5); assay: mouse TRPC4 channel activators, dose response, cell-based, HEK293 TRPC4/mu-opioid, Fluo-4 calcium (AID 434937;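 active means primary screen activator hit with a dose response curve and TRPC4 channel activation at any tested dose; inactive means no activation, no dose response, or not a primary hit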)
[8] = molecular target: Short transient receptor potential channel 4 (Mus musculus) (UniProt Q9QUQ5); assay: TRPC4 positive allosteric modulators, dose response, cell-based, HEK293 TRPC4/mu-opioid, Fluo-4 calcium, EC20 DAMGO (AID 434941;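 active means earlier screen potentiator hit that boosts the TRPC4 ion channel at some dose, with a dose response; inactive means no potentiation, no dose response, or not a prior hit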;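 further: calcium entry triggered by an EC20 dose of DAMGO at the co-expressed mu-opioid receptor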)
[9] = molecular target: Short transient receptor potential channel 4 (Mus musculus) (UniProt Q9QUQ5); assay: mouse TRPC4 channel inhibitors, dose response, cell-based, HEK293 TRPC4/mu-opioid, Fluo-4 calcium (AID 434942;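 active means primary screen inhibitor hit that blocks the TRPC4 channel at some tested dose, yielding a dose curve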)
[10] = molecular target: Short transient receptor potential channel 6 (Mus musculus) (UniProt Q61143); assay: inhibition of mouse TRPC6 channel, confirmation, selectivity assay for TRPC4 inhibitor project, cell-based, HEK293, membrane potential dye, duplicate (AID 434948;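 active means active in primary screen and both duplicates, each dropping signal beyond three positive-control SD with fluorescence still positive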); conditions: HEK293 TRPC6, membrane potential dye fluorescence, at 10 µM, stimulated with maximal-effect acetylcholine; hits give high values
Chain of Short transient receptor potential channel 6 (Mus musculus) (Q61143 whole entry, looked up): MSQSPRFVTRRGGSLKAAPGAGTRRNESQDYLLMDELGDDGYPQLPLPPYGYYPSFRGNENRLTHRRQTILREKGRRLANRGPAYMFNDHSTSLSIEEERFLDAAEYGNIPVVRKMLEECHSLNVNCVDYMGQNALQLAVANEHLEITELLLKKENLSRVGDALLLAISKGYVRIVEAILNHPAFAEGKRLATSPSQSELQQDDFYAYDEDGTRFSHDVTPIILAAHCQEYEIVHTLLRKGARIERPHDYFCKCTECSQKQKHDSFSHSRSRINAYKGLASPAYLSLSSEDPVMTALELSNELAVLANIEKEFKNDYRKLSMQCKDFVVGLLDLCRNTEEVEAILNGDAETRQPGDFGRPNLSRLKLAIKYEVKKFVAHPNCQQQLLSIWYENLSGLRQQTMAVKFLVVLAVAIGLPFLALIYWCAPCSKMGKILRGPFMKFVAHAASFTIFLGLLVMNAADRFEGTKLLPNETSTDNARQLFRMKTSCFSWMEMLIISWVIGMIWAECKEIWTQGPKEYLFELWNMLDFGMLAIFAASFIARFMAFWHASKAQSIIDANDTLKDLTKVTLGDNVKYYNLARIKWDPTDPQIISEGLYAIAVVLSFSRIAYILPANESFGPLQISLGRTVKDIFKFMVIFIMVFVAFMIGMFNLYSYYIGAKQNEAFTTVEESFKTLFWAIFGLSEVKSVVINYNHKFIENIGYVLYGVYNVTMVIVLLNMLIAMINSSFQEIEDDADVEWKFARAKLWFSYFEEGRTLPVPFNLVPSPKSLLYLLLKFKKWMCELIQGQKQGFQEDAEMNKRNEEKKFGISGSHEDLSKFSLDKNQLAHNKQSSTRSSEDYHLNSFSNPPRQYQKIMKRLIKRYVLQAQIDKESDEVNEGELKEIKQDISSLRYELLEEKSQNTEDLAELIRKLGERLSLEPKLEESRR

[11] = molecular target: Short transient receptor potential channel 6 (Mus musculus) (UniProt Q61143); assay: activation of mouse TRPC6 channel, confirmation, selectivity assay for TRPC4 activator project, cell-based, HEK293, membrane potential dye, duplicate (AID 434950;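 active means membrane potential signal rise above negative control mean plus 3 SD in both duplicates, also active in the earlier TRPC4 screen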); conditions: HEK293 TRPC6, membrane potential fluorescence, at 10 µM; hits give high values
[12] = molecular target: Short transient receptor potential channel 6 (Mus musculus) (UniProt Q61143); assay: TRPC6 potentiation by TRPC4 potentiator hits, confirmation, selectivity assay for TRPC4 potentiator project, HEK293 cells, membrane potential dye, duplicate (AID 434952); conditions: HEK293 TRPC6, membrane potential dye fluorescence, at 10 µM, maximal acetylcholine added after compound; hits give high values
[13] = molecular target: Short transient receptor potential channel 4 (Mus musculus) (UniProt Q9QUQ5); assay: calcium flux activators in TRPC4/5HT1a cells, counter-screen for TRPC4 activator project, cell-based, second counter screen, HEK293 TRPC4/5HT1a, Fluo-4 (AID 434977;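 active means calcium signal rise above buffer-control mean plus 5 SD in both duplicates, and also a hit in the primary screen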); conditions: Fluo-4 calcium flux, at 10 µM; hits give high values
[14] = calcium flux inhibitors in TRPC4/5HT1a cells, confirmation, counter-screen for TRPC4 inhibitor project, cell-based, second counter screen, HEK293 TRPC4/5HT1a, Fluo-4 (AID 434978;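 active means primary screen active whose calcium signal fell more than 3 SD beyond the full-serotonin control mean in both duplicate plates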;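 further: serotonin given first at submaximal then at maximal dose after compound preincubation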); conditions: Fluo-4 calcium flux, at 10 µM, serotonin added to trigger calcium flux; hits give high values
[15] = test system: TRPC4 (mouse), co-expressed with 5HT1a in HEK293; assay: calcium flux potentiators in TRPC4/5HT1a cells, confirmation, counter-screen for TRPC4 potentiator project, cell-based, second counter screen, HEK293 TRPC4/5HT1a, Fluo-4 (AID 434979;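 active means signal rise over 3 SD above mean of control wells given weak agonist, in both repeats and first screen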); conditions: Fluo-4 calcium flux, at 10 µM, serotonin added at its EC20 dose; hits give high values
[16] = calcium flux activation in mu-opioid HEK293 cells, confirmation, counter-screen for TRPC4 activator project, cell-based, HEK293 mu-opioid receptor line (AID 449723;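 active means hit in primary screen, with calcium signal over 5 SD above buffer well mean in both duplicates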;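 further: counter screen cells carry the mu-opioid receptor alone and lack TRPC4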); conditions: Fluo-4 calcium fluorescence, at 10 µM; hits give high values
[17] = calcium flux enhancement in mu-opioid HEK293 cells, confirmation, counter-screen for TRPC4 allosteric potentiator project, cell-based, HEK293 mu-opioid receptor line (AID 449724;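 active means calcium signal rise more than 3 SD above the low-dose agonist control mean, in both duplicate plates and the primary screen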); conditions: Fluo-4 calcium flux, at 10 µM, compound added before EC20 DAMGO stimulus; hits give high values
[18] = nonspecific thallium flux increase in parental CHO-K1, confirmation, counter-screen for KCNQ2 potentiator project, cell-based, FluxOR thallium flux, duplicate (AID 2282;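 active means signal rise of at least 3 SD above the untreated control mean, in both duplicate wells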;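 further: counter screen of KCNQ2 potentiator hits so any rise reflects channel-independent effects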); conditions: parental CHO-K1 cells, FluxOR thallium flux fluorescence; at 10 µM; hits give high values; zero = vehicle mean+3SD, 100% = vehicle-minus-blank window
[19] = molecular target: Potassium voltage-gated channel subfamily KQT member 1 (Homo sapiens) (UniProt P51787); assay: human KCNQ1 channel potentiation off-target, confirmation, selectivity assay for KCNQ2 potentiator project, cell-based, CHO, FluxOR thallium flux (AID 2283;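 active means fluorescence ratio rise of at least 3 SD of vehicle wells above their mean, in both replicate wells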;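 further: 0% = vehicle mean plus 3 SD and 100% = vehicle minus unstimulated blank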); conditions: CHO KCNQ1 stable, FluxOR thallium flux fluorescence; at 10 µM; hits give high values; beyond 3SD, as % of vehicle-control signal
Chain of Potassium voltage-gated channel subfamily KQT member 1 (Homo sapiens) (P51787 whole entry, looked up): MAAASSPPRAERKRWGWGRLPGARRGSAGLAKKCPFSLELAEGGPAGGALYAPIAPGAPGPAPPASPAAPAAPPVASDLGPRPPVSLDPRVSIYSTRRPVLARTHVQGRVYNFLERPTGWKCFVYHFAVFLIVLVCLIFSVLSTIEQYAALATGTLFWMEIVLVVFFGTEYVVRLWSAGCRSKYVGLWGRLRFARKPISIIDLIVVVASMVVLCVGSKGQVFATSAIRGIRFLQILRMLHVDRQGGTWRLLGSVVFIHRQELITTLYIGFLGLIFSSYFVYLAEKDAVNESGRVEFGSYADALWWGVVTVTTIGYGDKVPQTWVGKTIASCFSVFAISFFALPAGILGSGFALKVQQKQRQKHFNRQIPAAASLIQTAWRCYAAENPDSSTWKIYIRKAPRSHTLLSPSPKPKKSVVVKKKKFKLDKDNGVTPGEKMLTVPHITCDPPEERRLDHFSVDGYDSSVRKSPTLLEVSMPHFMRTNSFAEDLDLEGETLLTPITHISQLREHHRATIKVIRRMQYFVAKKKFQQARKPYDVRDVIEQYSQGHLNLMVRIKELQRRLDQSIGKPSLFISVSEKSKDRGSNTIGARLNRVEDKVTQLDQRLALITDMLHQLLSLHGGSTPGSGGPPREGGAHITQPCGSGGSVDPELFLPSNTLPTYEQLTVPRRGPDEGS

[20] = molecular target: Potassium voltage-gated channel subfamily KQT member 2 (Rattus norvegicus) (UniProt O88943); assay: rat KCNQ2 channel potentiators, confirmation, cell-based, CHO, FluxOR thallium flux, duplicate (AID 2287;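 active means fluorescence ratio rising 3 SD or more over the vehicle control mean in both replicates, plus primary screen hit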;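 further: peak minus minimum thallium fluorescence divided by baseline after K/Tl stimulus; 0% = vehicle mean plus 3 SD and 100% = vehicle minus unstimulated blank difference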); conditions: CHO-KCNQ2 cells, FluxOR thallium flux fluorescence; at 10 µM; hits give high values
Chain of Potassium voltage-gated channel subfamily KQT member 2 (Rattus norvegicus) (O88943 whole entry, looked up): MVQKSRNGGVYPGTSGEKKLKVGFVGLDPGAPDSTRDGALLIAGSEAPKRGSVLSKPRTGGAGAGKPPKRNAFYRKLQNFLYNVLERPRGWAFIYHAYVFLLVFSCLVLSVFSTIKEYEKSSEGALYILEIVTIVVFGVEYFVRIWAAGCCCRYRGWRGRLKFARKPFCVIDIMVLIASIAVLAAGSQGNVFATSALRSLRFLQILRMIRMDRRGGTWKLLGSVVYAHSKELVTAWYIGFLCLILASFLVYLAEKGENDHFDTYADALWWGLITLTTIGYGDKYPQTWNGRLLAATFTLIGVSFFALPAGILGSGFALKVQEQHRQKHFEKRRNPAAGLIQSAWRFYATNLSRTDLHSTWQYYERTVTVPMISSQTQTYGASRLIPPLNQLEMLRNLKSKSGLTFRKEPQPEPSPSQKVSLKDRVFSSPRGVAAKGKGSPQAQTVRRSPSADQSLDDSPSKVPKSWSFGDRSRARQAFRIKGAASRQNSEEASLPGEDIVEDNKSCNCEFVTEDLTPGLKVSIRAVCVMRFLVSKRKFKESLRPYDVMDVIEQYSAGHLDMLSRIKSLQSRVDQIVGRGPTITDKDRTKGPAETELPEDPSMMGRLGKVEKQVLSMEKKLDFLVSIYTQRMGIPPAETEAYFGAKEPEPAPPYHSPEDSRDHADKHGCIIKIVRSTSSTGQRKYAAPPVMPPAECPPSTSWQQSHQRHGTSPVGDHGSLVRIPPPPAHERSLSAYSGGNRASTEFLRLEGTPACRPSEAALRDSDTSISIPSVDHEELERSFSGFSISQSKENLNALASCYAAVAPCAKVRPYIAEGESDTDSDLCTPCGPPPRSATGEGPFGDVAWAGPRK

CCN1CCCC1CNCc1ccc(Cl)cc1Cl (centres undefined)
inactive: outcome [1] | outcome [2] | outcome [5] | outcome [6] | outcome [7] | outcome [8] | outcome [9] | outcome [10] | outcome [11] | outcome [12] | outcome [13] | outcome [14] | outcome [16] | outcome [17]
active: potentiation [3] 11% | potentiation [4] 8% | potentiation [15] 12.9%

C/C(CC(=O)NCc1ccc(Cl)cc1)=N\NC(=O)COc1ccc(C)cc1Br
inactive: outcome [1] | outcome [2] | outcome [3] | outcome [4] | outcome [5] | outcome [6] | outcome [7] | outcome [8] | outcome [9] | outcome [10] | outcome [11] | outcome [12] | outcome [13] | outcome [14] | outcome [15] | outcome [16] | outcome [17]

Oc1c(Cl)cc(Cl)c(Cl)c1Cc1c(O)c(Cl)cc(Cl)c1Cl
inactive: activation over 3SD threshold [19] -3.6%
active: activity increase over 3SD of controls [18] 45% | potentiation, less the hit threshold [20] 112%

O=C(CNc1ccc(Br)cc1)c1ccc(O)cc1
active: inhibition [5] 82% | inhibition [10] 60.5%
inactive: outcome [1] | outcome [2] | outcome [3] | outcome [4] | outcome [6] | outcome [7] | outcome [8] | outcome [9] | outcome [11] | outcome [12] | outcome [13] | outcome [14] | outcome [15] | outcome [16] | outcome [17]

Cc1cc(OCC(=O)NNC(=S)NC(=O)c2cccs2)ccc1Cl
inactive: outcome [1] | outcome [2] | outcome [3] | outcome [4] | outcome [5] | outcome [6] | outcome [7] | outcome [8] | outcome [9] | outcome [10] | outcome [11] | outcome [12] | outcome [13] | outcome [14] | outcome [15] | outcome [16] | outcome [17]

CCOC(=O)CSc1nc2ccccc2c(=O)n1C1CCCC1
inactive: outcome [1] | outcome [2] | outcome [3] | outcome [4] | outcome [5] | outcome [6] | outcome [7] | outcome [8] | outcome [9] | outcome [10] | outcome [11] | outcome [12] | outcome [13] | outcome [14] | outcome [15] | outcome [16] | outcome [17]

Cc1cc(OCCN2CCCC2)ccc1[N+](=O)[O-]
active: potentiation [3] 11% | potentiation [4] 11% | potentiation [15] 13.9%
inactive: outcome [1] | outcome [2] | outcome [5] | outcome [6] | outcome [7] | outcome [8] | outcome [9] | outcome [10] | outcome [11] | outcome [12] | outcome [13] | outcome [14] | outcome [16] | outcome [17]

COc1ccc(C(=O)Nc2ccccc2N2CCN(C(=O)c3ccccc3)CC2)cc1Br
active: inhibition [5] 75%
inactive: outcome [1] | outcome [2] | outcome [3] | outcome [4] | outcome [6] | outcome [7] | outcome [8] | outcome [9] | outcome [10] | outcome [11] | outcome [12] | outcome [13] | outcome [14] | outcome [15] | outcome [16] | outcome [17]

Cc1ccc(CS(=O)(=O)c2ncc(Cl)c(C(=O)Nc3nnc(C)s3)n2)cc1
inactive: potentiation, less the hit threshold [20] -85.4%
active: activity increase over 3SD of controls [18] 30.6% | activation over 3SD threshold [19] 79.7%

OC(c1ccccc1)(c1ccccc1)C1CCN(C(=S)NC2CCCC2)CC1
inactive: outcome [1] | outcome [2] | outcome [3] | outcome [4] | outcome [5] | outcome [6] | outcome [7] | outcome [8] | outcome [9] | outcome [10] | outcome [11] | outcome [12] | outcome [13] | outcome [14] | outcome [15] | outcome [16] | outcome [17]

CCN1C2=NCCCN2c2cc(C)c(C)cc21
inactive: outcome [1] | outcome [2] | outcome [3] | outcome [4] | outcome [5] | outcome [6] | outcome [7] | outcome [8] | outcome [9] | outcome [10] | outcome [11] | outcome [12] | outcome [13] | outcome [14] | outcome [15] | outcome [16] | outcome [17]

CC1CC(C)CN(CCCNC(=O)C2CCCN(c3ncnc4c3nc3n4CCCCC3)C2)C1 (centres undefined)
active: potentiation [3] 18% | potentiation [15] 17.1%
inactive: outcome [1] | outcome [2] | outcome [4] | outcome [5] | outcome [6] | outcome [7] | outcome [8] | outcome [9] | outcome [10] | outcome [11] | outcome [12] | outcome [13] | outcome [14] | outcome [16] | outcome [17]

COc1ccc(C(=O)CCC(=O)Nc2cccc(Cl)c2)cc1
active: potentiation [4] 10% | potentiation [15] 22.1%
inactive: outcome [1] | outcome [2] | outcome [3] | outcome [5] | outcome [6] | outcome [7] | outcome [8] | outcome [9] | outcome [10] | outcome [11] | outcome [12] | outcome [13] | outcome [14] | outcome [16] | outcome [17]

CC(C)Cn1c(CN2CCN(C)C(CCO)C2)nc2ccccc21 (centres undefined)
inactive: outcome [1] | outcome [2] | outcome [3] | outcome [4] | outcome [5] | outcome [6] | outcome [7] | outcome [8] | outcome [9] | outcome [10] | outcome [11] | outcome [12] | outcome [13] | outcome [14] | outcome [15] | outcome [16] | outcome [17]

CCOC(=O)c1ccc(NC(=S)N2CCSC2c2ccc(Cl)cc2)cc1 (centres undefined)
inactive: outcome [1] | outcome [2] | outcome [3] | outcome [5] | outcome [6] | outcome [7] | outcome [8] | outcome [9] | outcome [10] | outcome [11] | outcome [12] | outcome [13] | outcome [14] | outcome [16] | outcome [17]
active: potentiation [4] 21% | potentiation [15] 26.4%

CCN(CC)CCNC(=O)c1cc2c(-c3cccc(OC)c3)nn(C)c2s1
active: potentiation [15] 20.8%
inactive: outcome [1] | outcome [2] | outcome [3] | outcome [4] | outcome [5] | outcome [6] | outcome [7] | outcome [8] | outcome [9] | outcome [10] | outcome [11] | outcome [12] | outcome [13] | outcome [14] | outcome [16] | outcome [17]
